{
  "source": "ChEMBL document CHEMBL3988442",
  "about": "“University of Dundee, Small-Polar-MMV Screening Library” (2021)",
  "note": "About 13,000 (27%) of roughly 48,000 compounds showed an effect of 50% or more. The list shows a part of the results.",
  "data": [
    {"tested_on": "Wolbachia pipientis", "experiment": "Anti-Wolbachia Cell-Based Screen", "type": "functional", "set-up": "scale not given: in the data most compounds retested in dose-response had high values", "details": "5 µM", "units": {"Percent Effect": "%"}, "values": [
      {"compound": "O=C(Cn1ccc2sccc2c1=O)NCc1ccc2c(c1)OCO2", "Percent Effect": 0.2723},
      {"compound": "Cc1ccc(CN2CC3(CCN(C(=O)Cc4ccc(Cl)cc4)C3)C2)o1", "Percent Effect": 100.7},
      {"compound": "Cc1c(C(=O)N2CCCN(S(C)(=O)=O)CC2)cnn1C", "Percent Effect": 116.6},
      {"compound": "Cc1nc(C)n(CC2CCCN2Cc2cn(-c3ccccc3)nn2)n1", "note": "(stereo not given)", "Percent Effect": -1.626},
      {"compound": "COc1cccc(N2CC3(CCN(c4ccncn4)C3)CC2=O)c1", "note": "(stereo not given)", "Percent Effect": -12.13},
      {"compound": "O=C(c1ccno1)N1CCC2(CC(=O)N(c3ccc4c(c3)OCO4)C2)C1", "note": "(stereo not given)", "Percent Effect": -9.598},
      {"compound": "Cc1cccc(CNCCOc2ccc(S(C)(=O)=O)cc2)c1", "Percent Effect": 16.11},
      {"compound": "COc1ccc(S(=O)(=O)NC(=O)COC2CCCCC2)cc1", "Percent Effect": 100.4},
      {"compound": "CCn1cnnc1C1CCN(C(=O)c2ccc(Cl)cc2OC)CC1", "Percent Effect": 99.28},
      {"compound": "Cc1nccn1C1CCCN(C(=O)c2cc3ccccc3[nH]2)C1", "note": "(stereo not given)", "Percent Effect": -11.12},
      {"compound": "O=C(N1CCc2ccccc2CC1)C1(O)Cc2ccccc2C1", "Percent Effect": 1.099},
      {"compound": "Cn1cc(C(=O)N2CCCCC2CCc2ccccc2)cn1", "note": "(stereo not given)", "Percent Effect": -0.576},
      {"compound": "O=S(=O)(Nc1ncccc1F)c1cc(Cl)cc2c1OCC2", "Percent Effect": -5.525},
      {"compound": "CC(=O)NC1CCN(C(=O)Nc2ccc(SC(F)F)cc2)CC1", "Percent Effect": 1.325},
      {"compound": "Fc1ccc(-c2nnc(CN3CCCC3Cn3cccn3)o2)cc1", "note": "(stereo not given)", "Percent Effect": 88.78},
      {"compound": "N#Cc1ccc(C(=O)NS(=O)(=O)c2ccc(F)c(F)c2)cc1", "Percent Effect": 6.651},
      {"compound": "CCOC(=O)CN1CCC2(CC1)CC(=O)c1ccc3ccccc3c1O2", "Percent Effect": 117.9},
      {"compound": "CCC[C@@H]1CN(C(=O)c2ccccc2C(C)=O)C[C@H]1N(C)C", "Percent Effect": 5.199},
      {"compound": "CCCN1CCC(Nc2cc(-c3ccccc3)ccc2OC)CC1", "Percent Effect": 9.804},
      {"compound": "O=C(c1ccco1)N1C(CO)[C@]2(O)CC[C@H]1CC2", "note": "(stereo not given in full)", "Percent Effect": 85.33},
      {"compound": "Clc1cccc2c3c([nH]c12)CCN(Cc1cc2n(n1)CCNC2)C3", "Percent Effect": -8.419},
      {"compound": "COCC(=O)Nc1ccc2c(c1)C1(CCOCC1)CN2CCF.O=C(O)C(F)(F)F", "Percent Effect": 107},
      {"compound": "CC(=O)N1CCCc2sc(C(=O)NC3CC3)nc21", "Percent Effect": 2.286},
      {"compound": "COC(=O)CCC(=O)Nc1ccc(Br)c(C)n1", "Percent Effect": -4.996},
      {"compound": "O=C(NC[C@H]1OC[C@@H]2CN(Cc3ccco3)CC[C@@H]21)c1cscn1.O=C(O)C(F)(F)F", "Percent Effect": 98.96},
      {"compound": "CCN1CC(C(=O)NC(C)(C)CC)CC1=O", "note": "(stereo not given)", "Percent Effect": -10.63},
      {"compound": "Cc1nc(N(C)C)nc(N(C)CCc2ccncc2)c1C", "Percent Effect": 13.66},
      {"compound": "Cc1cnc(CN2CCCC(c3cc(C(N)=O)[nH]n3)C2)cn1", "note": "(stereo not given)", "Percent Effect": 0.6166},
      {"compound": "Cc1cc(C)cc(C(=O)N2CCCC3(CCCC(=O)N3C)C2)c1", "note": "(stereo not given)", "Percent Effect": 101},
      {"compound": "Cc1csc([C@@H]2C[C@@H]3CCN(C(=O)c4cc(C)on4)C[C@H]3O2)n1", "Percent Effect": 1.11},
      {"compound": "O=C(C[C@@H]1COC[C@H]2CN(C3CCCC3)C[C@@H]12)NCc1cccnc1.O=C(O)C(F)(F)F.O=C(O)C(F)(F)F", "Percent Effect": 105.3},
      {"compound": "CC(C)Oc1cc(N2CCC3(CC2)[C@H](O)C[C@@H]3O)nc(N)n1", "Percent Effect": 12.72},
      {"compound": "OC1CCN(c2ccc(CNc3nc4ccccc4s3)cc2F)CC1", "Percent Effect": -3.16},
      {"compound": "COc1cc(CNC(=O)Nc2cc(C(F)(F)F)c[nH]c2=O)ccn1", "Percent Effect": -10.71},
      {"compound": "Cc1noc(C2CCCN(C(=O)c3ccc(Cl)cc3F)C2)n1", "note": "(stereo not given)", "Percent Effect": -0.5657},
      {"compound": "CC(CN1CCOCC1)NCc1nncn1C1CCCCC1", "note": "(stereo not given)", "Percent Effect": -12.38},
      {"compound": "O=C(NCC(O)c1ccccc1C(F)(F)F)c1cccnc1", "note": "(stereo not given)", "Percent Effect": -5.174},
      {"compound": "Cc1nc(CN2CCN(C(=O)CCc3cccnc3)CC2)no1", "Percent Effect": -0.7807},
      {"compound": "CC(C)Cc1cc(-c2cc(-c3ccc[nH]3)nc(N)c2C#N)n[nH]1", "Percent Effect": 126.8},
      {"compound": "CCCc1nnsc1C(=O)NCC1CCN(S(C)(=O)=O)CC1", "Percent Effect": -2.324},
      {"compound": "COc1c(C2CCCN2C(=O)c2cc(C3CC3)on2)c(C)nn1C", "note": "(stereo not given)", "Percent Effect": -11.04},
      {"compound": "FC(F)(F)COCCN1CCN(c2ccc3nncn3n2)CC1", "Percent Effect": -1.16},
      {"compound": "Cc1n[nH]c(C)c1CCCNCc1cn(CCC(N)=O)c2ccccc12", "Percent Effect": -2.861},
      {"compound": "O=S(=O)(Nc1cnc(N2CCOCC2)nc1)c1ccc(C(F)(F)F)cc1", "Percent Effect": -10.38},
      {"compound": "CC(NC(=O)CN1CCN(Cc2ccc(Br)s2)CC1)c1ccccc1", "note": "(stereo not given)", "Percent Effect": -2.941},
      {"compound": "CNC(=O)c1cccc(NC(=O)NC(C)CCc2cccn2C)c1C", "note": "(stereo not given)", "Percent Effect": -20.84},
      {"compound": "Cc1ccc(CN2CCN(CC3CC3)[C@@H]3CS(=O)(=O)C[C@@H]32)cc1C", "Percent Effect": -7.096},
      {"compound": "N[C@@H]1CCN(Cc2ccc(-c3nc(-c4cccnc4)cc(=O)[nH]3)cc2)C1", "Percent Effect": 4.047},
      {"compound": "Cc1noc(C)c1CN1CCc2ncc(CN(C)C)n2CC1.O=C(O)C(F)(F)F.O=C(O)C(F)(F)F", "Percent Effect": -8.609},
      {"compound": "Cc1nn2c(NCC(N)=O)cc(-c3ccccc3)nc2c1C", "Percent Effect": 1.327},
      {"compound": "COC1CCN(C(=O)Nc2cc(C(F)(F)F)c[nH]c2=O)CC1", "Percent Effect": 107.9},
      {"compound": "CN(CC(=O)NC(C)(C)C)C(=O)c1cccn1CCc1ccccc1", "Percent Effect": 4.312},
      {"compound": "Cn1cc(CN2CC[C@@H](NS(C)(=O)=O)[C@@H]2Cc2cccnc2)cn1.O=C(O)C(F)(F)F.O=C(O)C(F)(F)F", "Percent Effect": 0.0713},
      {"compound": "NC1(CN2CCOCC2)CCCCC1", "Percent Effect": 80.74},
      {"compound": "CCOc1ccc(Br)cc1-c1cc(N)[nH]n1.Cl", "Percent Effect": 161.1}
    ]}
  ]
}
